NPC1 promoter act: NPC1 promoter activation. Potency, µM (highest dose often 9.22 µM), without a hit: top-dose activation, actives largely listed as activators. AID 485313. Huh7 NPC1 promoter luciferase reporter, 24 h. 320,000 compounds, 2.4% hits; further: % of control where 0% means no effect; nearly all actives have a fitted effect of over 60% in size
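Luminescence from an NPC1 promoter-driven luciferase reporter in stably transfected Huh7 cells was measured after 24 h compound treatment at 37 °C, followed by 10 min ambient incubation with luciferase detection reagent.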
Rab9 prom act: activates the Rab9 promoter; Huh7 Rab9 promoter-luciferase reporter, luminescence, 24 h; Potency, µM (titrated, usually from 9.22 µM), without a hit: at the highest dose activation, negative = inhibition, most hits filed as activators; 320,000 compounds, 2.8% hits; further: % of control where 0% means no effect; nearly all actives have a fitted effect of over 60% in size
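Huh7 cells stably carrying Rab9 promoter–luciferase reporter, plated 1500 cells/well, compound added after 2 h and incubated 24 h at 37 °C; luciferase luminescence then read after 10 min with detection reagent.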
FLuc modulator: counter-screen for miR-21 project: firefly luciferase inhibitors or activators; 360,000 compounds, 6.9% hits; purified FLuc, Km substrates, luminescence inhibition; Potency, µM (doses to about 57.5 µM), inactives show at the highest dose activity change, negative = inhibition, hits mostly inhibitors; P08659; AID 588342;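 further: plate controls were vehicle for no effect and reference inhibitor for full effect; nearly all actives have a fitted effect of over 55% in size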
Target sequence (P08659 whole entry, looked up): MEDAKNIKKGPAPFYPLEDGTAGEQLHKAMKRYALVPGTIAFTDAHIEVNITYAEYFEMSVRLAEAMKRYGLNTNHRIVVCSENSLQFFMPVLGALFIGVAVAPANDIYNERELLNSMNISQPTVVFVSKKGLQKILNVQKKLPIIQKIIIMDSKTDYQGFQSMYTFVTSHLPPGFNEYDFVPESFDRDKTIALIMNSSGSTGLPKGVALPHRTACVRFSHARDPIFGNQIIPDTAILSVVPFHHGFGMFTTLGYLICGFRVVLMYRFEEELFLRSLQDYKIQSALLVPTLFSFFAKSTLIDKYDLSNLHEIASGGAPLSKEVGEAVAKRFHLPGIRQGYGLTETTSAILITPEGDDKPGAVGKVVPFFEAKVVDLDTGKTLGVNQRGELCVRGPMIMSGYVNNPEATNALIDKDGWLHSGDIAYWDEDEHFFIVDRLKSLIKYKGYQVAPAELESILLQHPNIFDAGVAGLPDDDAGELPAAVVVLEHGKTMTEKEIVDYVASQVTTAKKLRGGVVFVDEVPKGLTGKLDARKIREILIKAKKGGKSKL
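Biochemical qHTS of compounds, final roughly 60 µM downward over six points, against 10 nM purified firefly luciferase using Km concentrations of substrates (10 uM D-luciferin, 10 uM ATP) in Tris acetate pH 7.5 buffer; luminescence output.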
ELG1 genotox: genotoxicity induction in ELG1-luciferase HEK293T cells; HEK293T ELG1-luciferase reporter, luminescence, 16 h; AID 504466; 330,000 compounds, 1.3% hits; Potency, µM (doses to about 46 µM), inactives show at the highest dose activity change, positive = activation, most hits filed as activators; further: % of control where 0% means no effect; nearly all actives have a fitted effect of over 60% in size
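After overnight (16 hr) compound treatment at 37 °C, ELG1-luciferase HEK293T cells were lysed with ONE-Glo; luminescence quantified 30 min later at room temperature.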
SMN2 splice enh: enhancers of SMN2 splice variant expression; HEK293 SMN2-luciferase splicing reporter, luminescence, 30-36 h; Potency, µM (top dose mostly 46.1 µM), without a hit: at the highest dose activity change, positive = activation, actives largely listed as activators; 210,000 compounds, 2.8% hits; AID 1458; further: % of control where 0% means no effect; nearly all actives have a fitted effect of over 55% in size
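HEK293 cells carry an SMN2 […]–luciferase reporter in which exon 7 inclusion puts luciferase in frame. Cells were plated 10-12 h before compound addition, then incubated 30-36 h at 37C. ONE-Glo luminescence was read; sodium butyrate at 4.5 mM final served as control.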
An asterisk follows results filed as active; ? = inconclusive; · = no result shown; [ ] = dose if it differs, or a comment. Only some compounds are listed: those with a hit (about 7.4% of all), similar ones and a draw of the others. The call rests on the fitted dose curve; in most records, active means well fitted curve in the direction sought with a large enough effect; inconclusive means small, poorly fitted or top-dose-only effect, or another doubt; inactive means no such curve, though single readings can be large; an effect the other way counts as inactive or inconclusive. Potency means the concentration at half of the fitted maximal effect.

SMILES | NPC1 promoter act | Rab9 prom act | FLuc modulator | ELG1 genotox | SMN2 splice enh
COC(=O)c1sc(NC(=S)NC(=O)c2cccc(Br)c2)nc1C | -4% | 3% | 13µM* | 14% | ·
O=C(Nc1ccncc1)Nc1cccc(Cl)c1 | 16% | 6% | ? | -6% | ·
COc1cccc(C2=NN(C(=O)c3ccco3)C(O)(C(F)(F)F)C2)c1 (stereo not drawn) | -8% | 0% | ? | 0% | ·
COc1ccc(NC(=O)C2C3C=CC(C3)C2C(=O)O)cc1 (stereo not drawn) | 1% | 0% | -2% | -2% | ·
Cc1cc(C)cc(NC(=O)N2CCc3ccccc3C2)c1 | ? | ? | 19µM* | ? | ·
N=C1C2=C3Sc4ccccc4N3CCCC2=NN1c1cccc(S(=O)(=O)O)c1 | -4% | -2% | 19µM* | -1% | ·
CC(C)(C)NS(=O)(=O)c1cc(C(=O)O)ccc1Cl | -3% | -4% | -8% | 0% | 3%
CCSc1ccc(-c2ccc(C)cc2)nn1 | 1µM* | 0.71µM* | 2.4µM* | ? | 10µM*
COc1cccc(N2CCN(C3=NS(=O)(=O)C(c4ccc(C)cc4)=C3C)CC2)c1 | · | · | -3% | · | ·
Cc1cccc(C)c1NC(=O)c1c[nH]c2ccccc12 | ? | 22%[1.84 µM] | 12µM* | ? | ·
c1cc(-c2cccs2)nc(-c2cccs2)c1 | 8% | 4% | 15µM* | 11% | 20%
Cc1ccc(-c2nc3ccccn3c2Nc2ccc3c(c2)OCO3)cc1 | · | · | ? | · | -6%
COCCCn1c(SCC(=O)NC2CCCCC2)nc2ccccc2c1=O | -12% | 6% | -1% | 0% | ·
O=C(Nc1cccc(-c2nc3ncccc3o2)c1)c1cc2ccccc2o1 | ? | ? | 8.5µM* | -2% | 1%
Oc1c(Cl)cc(Cl)cc1C=Nc1ccc2c(c1)OCCO2 | 0% | -7% | 27µM* | 15% | ·
O=C(Cc1cn2ccsc2n1)Nc1nc2c(s1)CCCC2 | 8% | 6% | -16% | 12% | -22%
COc1ccc(OCC(=O)NC(Cc2c[nH]c3ccccc23)C(=O)O)cc1 (stereo not drawn) | · | · | -15% | · | -7%
COc1ccc(C)cc1-n1nnnc1SCc1nc2ccccc2s1 | ? | ? | 11µM* | 10% | -21%
O=C(NCc1n[nH]c(=O)c2ccccc12)C1CC(=O)N(c2ccccc2)C1 (stereo not drawn) | -6% | -3% | -3% | -1% | ·
c1ccc(-c2n[nH]c(-c3ccccn3)n2)cc1 | 2µM* | 3.5µM* | 12µM* | ? | 11µM*
NS(=O)(=O)c1ccc(-c2ccc(/C=C3\C(=O)Nc4ccccc43)o2)cc1 | 2% | -2% | 1% | -2% | ·
CC(C)=CC(=O)Nc1ccc(Br)cc1 | 2.5µM* | 1.4µM* | 4.8µM* | 3.7µM* | 13µM*
COc1ccc(O)c(/C=N/N2CCCCC2)c1 | 3.2µM* | 2µM* | 9.5µM* | ? | ·
O=S(=O)(c1ccc(S(=O)(=O)N2CCCC2)cc1)N1CCCCC1 | -1% | 0% | 1% | 0% | ·
Cc1cc(C(=O)COC(=O)c2nccnc2N)c(C)n1C | 3.2µM* | 0.5µM* | 9.5µM* | 6.5µM* | 11µM*
SMILES | NPC1 promoter act | Rab9 prom act | FLuc modulator | ELG1 genotox | SMN2 splice enh
CCc1nnc(NS(=O)(=O)c2ccc(NC(=O)Nc3ccc(OC)cc3)cc2)s1 | -5% | -1% | ? | -7% | ·
CCc1nnc(NS(=O)(=O)c2ccc(Nc3ccc([N+](=O)[O-])c4nonc34)cc2)s1 | -7% | 1% | 15µM* | 0% | -16%
O=c1n(Cc2ccc(Cl)cc2)nc2n1-c1ccccc1OC2 | · | · | -7% | · | 6%
Cc1ccc(Cn2c(CNC(=O)c3ccccc3Br)nc3cccnc32)cc1 | · | · | -9% | · | ·
COc1cccc2cc(C(=O)NCc3ccc(Cl)cc3)c(=N)oc12 | -8% | 0% | ? | -7% | ·
O=C(NCCc1ccc(Cl)cc1)C(=O)NCC(c1ccco1)S(=O)(=O)c1ccc(Cl)cc1 (stereo not drawn) | · | · | -1% | · | ·
COC(=O)c1ccc(N=NNc2ccccc2)cc1 | 1.4µM* | 1.3µM* | 3.8µM* | ? | 8.9µM*
Cc1ccc(NC(=O)c2c(C(=O)Nc3ccccc3)sc3nc(C)cc(=O)n23)cc1 | -4% | 3% | 0% | 2% | -15%
O=C(Nc1ccc(S(=O)(=O)N2CCOCC2)cc1)c1ccco1 | -3% | -7% | 5% | 3% | -8%
CCC(c1nnc(SCc2nc3ccccc3s2)n1Cc1ccccc1)N(C)C (stereo not drawn) | 0% | 13% | 17µM* | ? | -14%
C=CCc1cc(/C=C/c2nc(O)c([N+](=O)[O-])c(=O)[nH]2)cc(OC)c1O | -2% | -3% | 17µM* | -1% | 9%
O=C(Cn1c(-c2cccs2)cc2cc(F)ccc21)N1CCN(c2ccccc2)CC1 | · | · | -7% | · | ·
CCOCCc1nn2c(=O)cc(COC(=O)C3CCCCC3)nc2s1 | · | · | -6% | · | ·
CC(Oc1cccc(Br)c1)C(=O)NNC(=O)CCNC(=O)c1ccccc1Cl (stereo not drawn) | -3% | -6% | -1% | 2% | ·
COc1ccc(NC(=O)Nc2ccc3c(c2)N(C)C(=O)CS3)cc1Cl | -1% | 1% | 17µM* | -2% | -22%
O=C(Nc1ccc(Oc2ccccc2)cc1)c1ccc(F)c(S(=O)(=O)N2CCN(c3ccccc3F)CC2)c1 | · | · | 0% | · | ·
Cc1cccc(OCCn2nnc3ccccc32)c1C | ? | 27% | 17µM* | ? | ·
COc1ccccc1CNC(=O)c1ccc(CS(=O)(=O)c2ccc(C)cc2)o1 | -1% | 1% | 0% | -4% | ·
Clc1ccc(-c2nnc(-c3ccccc3)o2)c(Cl)c1 | 0.4µM* | 0.89µM* | 0.43µM* | ? | 2.5µM*
Cc1nnc(NC(=O)c2ccc3c(c2)OCO3)s1 | ? | 3.5µM* | 13µM* | ? | ·
COc1cc(OC)cc(C(=O)NC(C(=O)Nc2ccc3c(c2)OCCO3)C(C)C)c1 (stereo not drawn) | 13% | 19% | ? | 17% | ·
Cc1ccc2nc(/C(C#N)=C\c3ccc(N4CCOCC4)o3)[nH]c2c1 | 2.2µM* | 1.8µM* | 0.43µM* | ? | 4µM*
Cc1cn2c(=O)cc(COc3cccc(NC(=O)c4ccc(C(C)(C)C)cc4)c3)nc2s1 | · | · | 1.2µM* | · | 9%
COCCN(C(=O)c1ccccc1OC)c1nnc(C)s1 | -2% | -4% | -1% | -1% | -10%
CCOC(=O)C(Cc1c[nH]c2ccccc12)NC(=O)c1ccccc1Br (stereo not drawn) | 26% | 24% | 0.67µM* | ? | ·
Nc1nc(-c2ccccc2)cc(N2CCCCC2)n1 | -3% | -6% | 4% | 2% | 6%
NNc1ncnc2c1cnn2-c1ccccc1 | 10% | 0% | ? | -8% | -11%
